The AC50 is the midpoint of the concentration-response curve, whichever way the signal moves.

Calls of active or inactive are those of the source. Rule for the calls: active = hit-call score of the fitted dose curve at least 0.9, where 1 is the maximum; inactive = score below 0.9.

Assay [1] can be described thus: ATG_E_Box_CIS: Attagene CIS-FACTORIAL HepG2 Assay for human Enhancer Box (E-box) (AID 2282936). To be noted: HepG2 E-box cis-reporter transcription, actives raise or lower the signal. A digest of the protocol:
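Multiplexed CIS reporter system in transiently transfected HepG2 cells measures native transcription factor activity. Reporter RNA after 24 h exposure is profiled by RT-PCR-capillary electrophoresis.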

A short description of assay [2]: ATG_EGR_CIS: Attagene CIS-FACTORIAL HepG2 Assay for human Early Growth Response 1 (EGR1) (AID 2282938). Conditions: HepG2 Attagene CIS-FACTORIAL EGR reporter mRNA; actives raise or lower the signal. A digest of the protocol: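 Transient transfection of human HepG2 with multiple cis-regulated reporter units, chemical exposure 24 h, total RNA isolated. Reverse transcription, PCR, fluorescent labelling and capillary electrophoresis quantify reporter transcripts; activity fitted bidirectionally against DMSO.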

Assay [3] can be described thus: ATG_M_19_CIS: Attagene CIS-FACTORIAL HepG2 Assay for M19 Transcription Factor (Internal Marker) (AID 2282939). To be noted: HepG2 Attagene CIS-FACTORIAL M19 internal marker reporter; actives raise or lower the signal. A digest of the protocol:
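Signals come from fluorescence of labelled reporter-specific PCR fragments resolved by capillary electrophoresis, following 24 h treatment of HepG2 cells transfected with cis-promoter reporter units; activity was fitted in both directions relative to DMSO.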

A short description of assay [4]: ATG_ERE_CIS: Attagene CIS-FACTORIAL HepG2 Assay for Estrogen Response Element (ERE) (AID 2282940). Conditions: HepG2 ERE cis-reporter, Attagene RNA transcript; actives raise or lower the signal. The gist of the method: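 Fluorescence of capillary-separated, FAM-labelled reporter cDNA fragments indicates reporter mRNA levels in HepG2 cells exposed to chemicals for 24 h. Transient transfection with cis-regulated units; data fitted in both directions against DMSO.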

Assay [5] is described as follows: ATG_Ets_CIS: Attagene CIS-FACTORIAL HepG2 Assay for human Erythroblast Transformation Specific (ETS) (AID 2282941). To be noted: HepG2 ETS cis-reporter transcription, actives raise or lower the signal. A digest of the protocol:
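Steps: transfect HepG2 with multiple reporter units; treat compound 24 h; isolate RNA, DNase-treat, reverse-transcribe; PCR-amplify, label with 6-FAM, digest with HpaI; separate by capillary electrophoresis. Activity fitted both directions versus DMSO.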

For assay [6], the target named is Hepatocyte nuclear factor 3-beta (Homo sapiens) (UniProt Q9Y261). The experiment in a line: ATG_FoxA2_CIS: Attagene CIS-FACTORIAL HepG2 Assay for human Forkhead box A2 (FOXA2) (AID 2282942). Conditions: HepG2 cis-reporter transcription factor activity, 24 h; actives raise or lower the signal. A digest of the protocol: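 Transient MRTU transfection of HepG2 liver cells; 24 h treatment; total RNA → oligo(dT) RT → PCR → FAM primer extension → HpaI cut → CE. Bidirectional fit vs DMSO.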

Assay [7] is described as follows: ATG_FoxO_CIS: Attagene CIS-FACTORIAL HepG2 Assay for human Forkhead box O (FoxO) (AID 2282943). To be noted: HepG2 Attagene cis-reporter, FoxO element, mRNA; actives raise or lower the signal. A digest of the protocol:
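Values reflect reporter mRNA induction or loss in HepG2 cells 24 h post-dosing, fitted bidirectionally with DMSO as negative control and baseline. Detection used RT-PCR and fluorescence capillary electrophoresis.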

Assay [8] in a line: ATG_GLI_CIS: Attagene CIS-FACTORIAL HepG2 Assay for human Zinc Finger Protein GLI1 (AID 2282945). Conditions: HepG2, Attagene cis-factorial reporter mRNA, GLI element; actives raise or lower the signal. A digest of the protocol: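 HepG2 cells transiently transfected with cis-promoter multiplexed reporter units report endogenous transcription factor activity. After 24 h chemical exposure, reporter mRNA was quantified by RT-PCR, 6-FAM labelling, HpaI digestion and capillary electrophoresis, with bidirectional fitting against DMSO.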

Assay [9] can be described thus: ATG_GRE_CIS: Attagene CIS-FACTORIAL HepG2 Assay for human Glucocorticoid Response Elements (GRE) (AID 2282947). Conditions: HepG2 GRE cis-reporter, Attagene multiplex mRNA; actives raise or lower the signal. The gist of the method: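 Following 24 h chemical exposure of transiently transfected HepG2 cells, total RNA was reverse-transcribed and reporter cDNA amplified, fluorescently labelled and sized by capillary electrophoresis. Signal gain or loss was fitted relative to DMSO vehicle.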

The nature of assay [10]: ATG_ISRE_CIS: Attagene CIS-FACTORIAL HepG2 Assay for human Interferon Regulatory Factor 1 (IRF1) binding to an Interferon-Stimulated Response Element (ISRE) (AID 2282948). Conditions: HepG2 ISRE cis-reporter (Attagene), mRNA transcription readout; actives raise or lower the signal. The gist of the method: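 Transfected HepG2 (multiple reporter transcription units, cis elements) dosed 24 h. RNA → oligo(dT) RT → PCR → 6-FAM primer extension → HpaI → CE. DMSO = negative control/baseline.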

Assay [11] is described as follows: ATG_M_32_CIS: Attagene CIS-FACTORIAL HepG2 Assay for M32 Transcription Factor (Internal Marker) (AID 2282949).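 Note: background control marker of the multiplexed CIS panel rather than a real target.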 To be noted: HepG2 Attagene cis-factorial M32 reporter, mRNA; actives raise or lower the signal. A digest of the protocol: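 HepG2 cells transiently transfected with multiplexed cis-regulated reporter units, dosed 24 h. Reporter mRNA quantified by RT-PCR, 6-FAM labelling, HpaI digestion and capillary electrophoresis; bidirectional fit vs DMSO.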

A short description of assay [12]: ATG_M_06_CIS: Attagene CIS-FACTORIAL HepG2 Assay for M06 Transcription Factor (Internal Marker) (AID 2282950). Conditions: HepG2 Attagene CIS-FACTORIAL M06 internal marker reporter; actives raise or lower the signal. The gist of the method:
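HepG2 liver cells, 24 h exposure. Reporter transcripts from transfected cis-element constructs quantified by RT-PCR/capillary electrophoresis fluorescence. Bidirectional curve fit against DMSO.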

In assay [13] the target is Hypoxia-inducible factor 1-alpha (Homo sapiens) (UniProt Q16665). The experiment in a line: ATG_HIF1a_CIS: Attagene CIS-FACTORIAL HepG2 Assay for human Hypoxia Inducible Factor 1 (HIF1A) (AID 2282951). To be noted: HepG2 Attagene cis-factorial HIF1a reporter transcription; actives raise or lower the signal. A digest of the protocol:
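Transient MRTU transfection of human HepG2 liver cells, 24 h compound treatment, then total RNA isolation, oligo(dT) reverse transcription, PCR amplification, fluorescent labelling and capillary electrophoresis of reporter fragments. Gain or loss relative to DMSO.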

Assay [14] has as its target Hepatocyte nuclear factor 6 (Homo sapiens) (UniProt Q9UBC0). The experiment in a line: ATG_HNF6_CIS: Attagene CIS-FACTORIAL HepG2 Assay for human Hepatocyte Nuclear Factor 6 (HNF6) (AID 2282952). Conditions: HepG2 Attagene cis-factorial HNF6 reporter transcription; actives raise or lower the signal. A digest of the protocol: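 HepG2 cells transiently transfected with cis-element-driven multiplexed reporter units measuring endogenous transcription factor activity. After 24 h exposure, reporter mRNA quantified by RT-PCR, FAM-labelled fragments and capillary electrophoresis; bidirectional fitting versus DMSO.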

Assay [15] can be described thus: ATG_MRE_CIS: Attagene CIS-FACTORIAL HepG2 Assay for human Metal Responsive Element (MRE) (AID 2282954). To be noted: HepG2 MRE cis-reporter transcription, Attagene multiplex; actives raise or lower the signal. A digest of the protocol:
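Step one: transfect HepG2 with cis-regulated reporter units. Step two: dose 24 h. Step three: isolate RNA, RT-PCR, 6-FAM label, HpaI digest, capillary electrophoresis. Fit bidirectionally to DMSO.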

Assay [16] is described as follows: ATG_GATA_CIS: Attagene CIS-FACTORIAL HepG2 Assay for human GATA Binding Protein (AID 2282944). Conditions: HepG2 GATA cis-element reporter, Attagene multiplex mRNA; actives raise or lower the signal. A digest of the protocol: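 After transfecting HepG2 cells with multiple cis-regulated reporter units, chemicals are dosed for 24 h; isolated RNA undergoes RT-PCR and fluorescent labeling before capillary electrophoresis, with activity expressed against DMSO.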

In assay [17] the target is Heat shock factor protein 1 (Homo sapiens) (UniProt Q00613). The experiment in a line: ATG_HSE_CIS: Attagene CIS-FACTORIAL HepG2 Assay for human Heat Shock Transcription Factor 1 (HSE) (AID 2282953). To be noted: HepG2 HSE cis-reporter, Attagene RNA transcription; actives raise or lower the signal. A digest of the protocol:
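Endogenous transcription factor activity captured via cis-promoter reporter units transfected into HepG2; treatment lasted 24 h. Fluorescence intensity of reporter fragments analysed with bidirectional curve fitting, DMSO baseline.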

The nature of assay [18]: ATG_M_61_CIS: Attagene CIS-FACTORIAL HepG2 Assay for M61 Transcription Factor (Internal Marker) (AID 2282937). To be noted: HepG2 Attagene CIS-FACTORIAL M61 internal marker reporter; actives raise or lower the signal. A digest of the protocol:
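Human liver HepG2, transient MRTU transfection (cis promoter elements), 24 h compound. Total RNA → oligo(dT) RT → PCR → FAM label → HpaI → CE. Internal background marker; bidirectional fitting, DMSO = baseline.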

A short description of assay [19]: ATG_PBREM_CIS: Attagene CIS-FACTORIAL HepG2 Assay for human Phenobarbital-responsive Enhancer Module (PBREM) (AID 2282955). Conditions: HepG2 PBREM cis-reporter, Attagene multiplexed transcription; actives raise or lower the signal. A digest of the protocol: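 Endogenous transcription factors in human liver HepG2 cells drive a PBREM cis-element reporter, whose transcript level after 24 h treatment is quantified by RT-PCR with capillary electrophoresis; activity fitted in both directions against DMSO.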

Chain of Hypoxia-inducible factor 1-alpha (Homo sapiens) (Q16665 whole entry, looked up, the tested form may be a part): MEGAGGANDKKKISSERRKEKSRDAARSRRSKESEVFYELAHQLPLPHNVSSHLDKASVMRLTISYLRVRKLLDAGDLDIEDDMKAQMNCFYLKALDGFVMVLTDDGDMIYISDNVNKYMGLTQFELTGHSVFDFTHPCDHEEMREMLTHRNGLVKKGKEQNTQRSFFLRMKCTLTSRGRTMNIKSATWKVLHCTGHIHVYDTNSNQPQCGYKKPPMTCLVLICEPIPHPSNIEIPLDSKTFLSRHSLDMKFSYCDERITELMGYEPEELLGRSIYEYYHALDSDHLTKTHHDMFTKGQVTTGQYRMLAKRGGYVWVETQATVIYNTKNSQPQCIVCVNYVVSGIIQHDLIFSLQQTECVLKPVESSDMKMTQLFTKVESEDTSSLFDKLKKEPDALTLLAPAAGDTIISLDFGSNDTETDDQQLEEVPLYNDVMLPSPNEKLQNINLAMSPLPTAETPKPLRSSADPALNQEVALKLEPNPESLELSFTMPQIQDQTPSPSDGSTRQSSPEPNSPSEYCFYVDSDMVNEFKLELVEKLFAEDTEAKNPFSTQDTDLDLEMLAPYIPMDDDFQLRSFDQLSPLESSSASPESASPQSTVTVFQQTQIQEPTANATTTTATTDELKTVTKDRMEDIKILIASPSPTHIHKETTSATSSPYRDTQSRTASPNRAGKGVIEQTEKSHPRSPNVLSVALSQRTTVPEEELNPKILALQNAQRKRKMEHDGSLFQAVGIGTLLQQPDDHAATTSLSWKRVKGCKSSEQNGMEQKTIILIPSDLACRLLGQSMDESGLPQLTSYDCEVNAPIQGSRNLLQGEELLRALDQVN
Chain of Hepatocyte nuclear factor 6 (Homo sapiens) (Q9UBC0 whole entry, looked up, the tested form may be a part): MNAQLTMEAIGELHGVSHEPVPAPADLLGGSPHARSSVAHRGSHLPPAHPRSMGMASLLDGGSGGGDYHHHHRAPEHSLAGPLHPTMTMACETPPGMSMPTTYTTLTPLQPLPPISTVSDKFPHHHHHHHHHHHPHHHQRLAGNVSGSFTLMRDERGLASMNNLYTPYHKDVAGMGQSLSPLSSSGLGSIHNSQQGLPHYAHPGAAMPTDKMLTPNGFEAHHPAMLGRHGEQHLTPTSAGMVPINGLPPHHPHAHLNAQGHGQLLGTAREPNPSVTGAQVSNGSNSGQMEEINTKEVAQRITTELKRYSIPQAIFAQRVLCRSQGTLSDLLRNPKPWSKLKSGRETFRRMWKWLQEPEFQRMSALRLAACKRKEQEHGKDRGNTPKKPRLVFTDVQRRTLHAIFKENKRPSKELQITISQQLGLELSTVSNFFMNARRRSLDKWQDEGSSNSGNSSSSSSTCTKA
Chain of Heat shock factor protein 1 (Homo sapiens) (Q00613 whole entry, looked up, the tested form may be a part): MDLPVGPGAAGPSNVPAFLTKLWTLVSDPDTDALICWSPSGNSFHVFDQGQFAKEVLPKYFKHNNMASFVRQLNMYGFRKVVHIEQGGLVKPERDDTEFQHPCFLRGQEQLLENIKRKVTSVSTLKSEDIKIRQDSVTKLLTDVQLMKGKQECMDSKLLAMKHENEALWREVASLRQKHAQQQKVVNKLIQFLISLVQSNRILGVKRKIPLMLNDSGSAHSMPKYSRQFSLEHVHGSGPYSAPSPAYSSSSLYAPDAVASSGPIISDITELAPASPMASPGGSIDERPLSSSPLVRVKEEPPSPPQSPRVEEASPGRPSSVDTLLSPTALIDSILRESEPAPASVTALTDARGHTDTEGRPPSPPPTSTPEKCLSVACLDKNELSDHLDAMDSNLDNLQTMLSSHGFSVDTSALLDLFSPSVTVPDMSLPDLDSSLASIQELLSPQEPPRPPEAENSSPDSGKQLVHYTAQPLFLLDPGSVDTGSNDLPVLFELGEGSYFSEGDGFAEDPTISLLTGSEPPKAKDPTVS
Chain of Hepatocyte nuclear factor 3-beta (Homo sapiens) (Q9Y261 whole entry, looked up): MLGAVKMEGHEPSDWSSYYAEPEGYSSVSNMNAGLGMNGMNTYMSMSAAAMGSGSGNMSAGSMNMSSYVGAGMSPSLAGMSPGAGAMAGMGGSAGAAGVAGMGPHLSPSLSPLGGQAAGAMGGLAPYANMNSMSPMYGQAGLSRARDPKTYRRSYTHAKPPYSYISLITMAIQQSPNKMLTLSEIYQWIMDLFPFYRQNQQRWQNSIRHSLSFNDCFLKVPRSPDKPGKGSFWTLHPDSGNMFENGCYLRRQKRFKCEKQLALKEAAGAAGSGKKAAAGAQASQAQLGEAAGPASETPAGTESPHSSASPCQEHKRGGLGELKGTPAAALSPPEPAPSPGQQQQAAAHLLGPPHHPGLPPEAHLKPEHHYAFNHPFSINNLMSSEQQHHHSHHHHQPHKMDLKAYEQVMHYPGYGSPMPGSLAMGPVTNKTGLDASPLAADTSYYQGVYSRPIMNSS

Regarding `CCCCCCCC/C=C\CCCCCCCC(=O)O`, the outcome in [1], in assay [2], in [3], in [4], in assay [5] and in [6] was inactive. The call in assay [7], in assay [8], in assay [9], in [10], in assay [11] and in [12] was inactive. Also, the call in [13], in assay [14] and in assay [15] was inactive.

`C=C1C2CCC(C2)C1(C)C` (stereo unspecified): the outcome in assay [1], in assay [2], in assay [3], in assay [5], in assay [6] and in [7] was inactive. Also, the compound was classed as inactive in assay [16], in [8], in [9], in [10], in assay [11] and in assay [12]. Further, the result in assay [13], in assay [17] and in assay [15] was inactive.

For `c1cc(N(CC2CO2)CC2CO2)ccc1OCC1CO1` (stereo unspecified), the outcome in assay [1], in assay [18], in assay [3], in assay [5], in [6] and in assay [7] was inactive. In addition, the outcome in assay [11], in assay [12], in [14] and in [19] was inactive. For the same compound, the AC50 in [2] is 38.7 µM (active); in assay [8], 140 µM (active); in [10], 74.4 µM (active); in [13], 39.6 µM (active); in [17] it was 152 µM (active); in assay [15], 31.7 µM (active).

In the case of `CC1=CC[C@H](C(C)C)C=C1`, the result in assay [1], in [2], in [3], in [4], in [5] and in assay [6] was inactive. For the same compound, the result in assay [7], in assay [16], in assay [8], in assay [11], in assay [12] and in assay [13] was inactive. The outcome in assay [14] and in assay [17] was inactive. For the same compound, in assay [15], the AC50 is 66.3 µM (active).

For the origin of these results see PubChem BioAssay (EPA / NIEHS).
